Results filed as inconclusive are left out. Active and inactive are the calls of the source. Calls come from the whole dose curve; as a rule, active = well fitted curve in the direction sought with a large enough effect; inconclusive = small, poorly fitted or top-dose-only effect, or another doubt; inactive = no such curve, though single readings can be large; an effect the other way counts as inactive or inconclusive.
Experiment: qHTS assay to identify small molecule inhibitors of chordoma cells - UCH-2 (AID 1259356)
Conditions: UCH-2 chordoma viability, CellTiter-Glo ATP luminescence, 48 h; series mostly up to 46.1 µM; activity change, negative = inhibition: at the top concentration
% is set by controls: 0 for no effect and ±100 for the full control effect.

SMILES | activity change, negative = inhibition
CN(C)CCN1C(=O)c2ccccc2N(C)c2ccccc21 | 5.36% (inactive)
NCCNc1cccc2ccccc12 | 6.18% (inactive)
CCCCCCCC/C=C\CCCCCCCCN | 0.456% (inactive)
COc1ccc2c(c1)c1c3n2CCN(C)C3=NCC1 | -2.61% (inactive)
Cc1c(-c2ccccc2)oc2c(C(=O)OCCN3CCCCC3)cccc2c1=O | 0.275% [at 20.6 µM] (inactive)
CC[N+](C)(CC)CCOC(=O)C(O)(c1ccccc1)C1CCCCC1 (configuration not stated) | -1.39% (inactive)
CC(=O)N[C@@H](CCC(=O)O)C(=O)O | 0.093% (inactive)
Cc1cc(NS(=O)(=O)c2ccc(N)cc2)nc(C)n1 | 3.27% (inactive)
O=C(O)C1(C(=O)O)CCC1.[NH2-].[NH2-].[Pt+2] | -0.0733% (inactive)
CC1(COc2ccc(CC3SC(=O)NC3=O)cc2)CCCCC1 (configuration not stated) | 3.12% (inactive)
Cc1ccc(S(=O)(=O)NC(=O)NC2CCCC2)cc1 | -0.973% (inactive)
CCOc1cc(OCC)c(C(=O)CCC(=O)O)cc1OCC | -13.6% (inactive)
COc1ccc(/C=N/NC(=O)c2ccncc2)cc1OC | -2.66% (inactive)
N=C(N)N1CCc2ccccc2C1 | 7.44% (inactive)
Cc1cc(C)cc(OCC2CNC(=O)O2)c1 (configuration not stated) | -1.63% (inactive)
CC(C)(C)NC[C@H](O)COc1cccc2c1CCCC2=O | 5.29% [at 20.6 µM] (inactive)
O=C(Nc1cccc(C2=NCCN2)c1)Nc1cccc(C2=NCCN2)c1 | 7.27% (inactive)
CCCCCCCCCCCCCCCCO | 6.12% (inactive)

SMILES | activity change, negative = inhibition
CCOC(=O)Nc1ccc2c(c1)N(C(=O)CCN1CCOCC1)c1ccccc1S2 | 5.1% [at 20.6 µM] (inactive)
NS(=O)(=O)c1cc(C(=O)O)cc(N2CCCC2)c1Oc1ccccc1 | 5.51% [at 20.6 µM] (inactive)
CC(CNC1CCCCC1)OC(=O)c1ccccc1 (configuration not stated) | -25.4% [at 20.6 µM] (inactive)
CCCCN1C[C@H](O)[C@@H](O)[C@H](O)[C@H]1CO | -3.56% (inactive)
Cc1cccc(C)c1NC(=O)CN1CCCCCC1 | 0.656% (inactive)
CCC(Cc1c(I)cc(I)c(N)c1I)C(=O)O (configuration not stated) | 13.1% [at 20.6 µM] (inactive)
CC(C)CCCC(C)N (configuration not stated) | 5.36% (inactive)
O=C(Nc1ccc([N+](=O)[O-])cc1)Nc1ccc([N+](=O)[O-])cc1 | 5.3% (inactive)
C#C[C@]1(O)CC[C@H]2[C@@H]3CCC4=CC(=O)CC[C@@H]4[C@H]3CC[C@@]21CC | 6.84% (inactive)
Cc1cccc(C)c1NC(=O)c1ccccc1C(=O)O | -0.886% (inactive)
CCN(CC)CCOC(=O)C1(c2ccccc2)CCCC1 | 2.23% (inactive)
CC1(C)OC[C@@H]2O[C@@]3(C(=O)O)OC(C)(C)O[C@H]3[C@@H]2O1 | 6.11% (inactive)
CCCCCCCCCCCCCCCC(=O)O | -0.561% (inactive)
CN1CCN(c2c(F)cc3c(=O)c(C(=O)O)cn4c3c2SCC4)CC1 | 1.95% (inactive)
OC[C@H]1O[C@@H](Oc2ccc(O)cc2)[C@H](O)[C@@H](O)[C@@H]1O | 5.87% (inactive)
CC(=O)Nc1ccc(CC(=O)O)cc1 | 1.65% (inactive)
Oc1ccccc1C=NCc1ccccc1 | 12.5% (inactive)
CC1CCc2c(N3CCC(O)CC3)c(F)cc3c(=O)c(C(=O)O)cn1c23 (configuration not stated) | 6.38% (inactive)

Experiment: P-glycoprotein substrates identified in KB-8-5-11 adenocarcinoma cell line, qHTS therapeutic library screen (AID 1346987); note: nearly all actives have a fitted effect of over 65% in size; note: potency is the fitted concentration of half-maximal effect
Conditions: KB-8-5-11 (P-gp overexpressing) viability, CellTiter-Glo, 72 h; series mostly up to 44.5 µM; activity change, negative = cytotoxicity: at the top concentration
How it was run: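 In this qHTS, P-gp-rich KB-8-5-11 cells received library compounds across a concentration range. Viability was quantified by luminescence after 72 h at 37 degree C.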

SMILES | activity change, negative = cytotoxicity | Potency
CN(C)CCN1C(=O)c2ccccc2N(C)c2ccccc21 | -28.3% (inactive) | –
NCCNc1cccc2ccccc12 | -7.24% (inactive) | –
CCCCCCCC/C=C\CCCCCCCCN | 6.59% (inactive) | –
COc1ccc2c(c1)c1c3n2CCN(C)C3=NCC1 | 3.69% (inactive) | –
Cc1c(-c2ccccc2)oc2c(C(=O)OCCN3CCCCC3)cccc2c1=O | -9.54% [at 17.3 µM] (inactive) | –
CC[N+](C)(CC)CCOC(=O)C(O)(c1ccccc1)C1CCCCC1 (configuration not stated) | 10.4% (inactive) | –
CC(=O)N[C@@H](CCC(=O)O)C(=O)O | -13.8% (inactive) | –
Cc1cc(NS(=O)(=O)c2ccc(N)cc2)nc(C)n1 | 10% (inactive) | –
O=C(O)C1(C(=O)O)CCC1.[NH2-].[NH2-].[Pt+2] | 12.1% (inactive) | –
CC1(COc2ccc(CC3SC(=O)NC3=O)cc2)CCCCC1 (configuration not stated) | -12.9% (inactive) | –
Cc1ccc(S(=O)(=O)NC(=O)NC2CCCC2)cc1 | 6.97% (inactive) | –
CCOc1cc(OCC)c(C(=O)CCC(=O)O)cc1OCC | -5.56% (inactive) | –
COc1ccc(/C=N/NC(=O)c2ccncc2)cc1OC | 0.349% (inactive) | –
N=C(N)N1CCc2ccccc2C1 | 23.1% (inactive) | –
Cc1cc(C)cc(OCC2CNC(=O)O2)c1 (configuration not stated) | -9.84% (inactive) | –
CC(C)(C)NC[C@H](O)COc1cccc2c1CCCC2=O | 0.0961% [at 17.3 µM] (inactive) | –
O=C(Nc1cccc(C2=NCCN2)c1)Nc1cccc(C2=NCCN2)c1 | -1.02% (inactive) | –
CCCCCCCCCCCCCCCCO | 8.6% (inactive) | –

SMILES | activity change, negative = cytotoxicity | Potency
CCOC(=O)Nc1ccc2c(c1)N(C(=O)CCN1CCOCC1)c1ccccc1S2 | -29.1% [at 17.3 µM] (inactive) | –
NS(=O)(=O)c1cc(C(=O)O)cc(N2CCCC2)c1Oc1ccccc1 | -8.91% [at 17.3 µM] (inactive) | –
CC(CNC1CCCCC1)OC(=O)c1ccccc1 (configuration not stated) | -28.1% [at 17.3 µM] (inactive) | –
CCCCN1C[C@H](O)[C@@H](O)[C@H](O)[C@H]1CO | 1.67% (inactive) | –
Cc1cccc(C)c1NC(=O)CN1CCCCCC1 | -21.7% (inactive) | –
CCC(Cc1c(I)cc(I)c(N)c1I)C(=O)O (configuration not stated) | -1.53% [at 17.3 µM] (inactive) | –
CC(C)CCCC(C)N (configuration not stated) | 16% (inactive) | –
O=C(Nc1ccc([N+](=O)[O-])cc1)Nc1ccc([N+](=O)[O-])cc1 | -14.7% (inactive) | –
C#C[C@]1(O)CC[C@H]2[C@@H]3CCC4=CC(=O)CC[C@@H]4[C@H]3CC[C@@]21CC | – | 8.2 µM (active)
Cc1cccc(C)c1NC(=O)c1ccccc1C(=O)O | -16.1% (inactive) | –
CCN(CC)CCOC(=O)C1(c2ccccc2)CCCC1 | -3.47% (inactive) | –
CC1(C)OC[C@@H]2O[C@@]3(C(=O)O)OC(C)(C)O[C@H]3[C@@H]2O1 | -3.03% (inactive) | –
CCCCCCCCCCCCCCCC(=O)O | 5.48% (inactive) | –
CN1CCN(c2c(F)cc3c(=O)c(C(=O)O)cn4c3c2SCC4)CC1 | -25.5% (inactive) | –
OC[C@H]1O[C@@H](Oc2ccc(O)cc2)[C@H](O)[C@@H](O)[C@@H]1O | -12.2% (inactive) | –
CC(=O)Nc1ccc(CC(=O)O)cc1 | 4.57% (inactive) | –
Oc1ccccc1C=NCc1ccccc1 | 10.8% (inactive) | –
CC1CCc2c(N3CCC(O)CC3)c(F)cc3c(=O)c(C(=O)O)cn1c23 (configuration not stated) | -20.5% (inactive) | –
